Pf growth 96h: Primary qHTS for delayed death inhibitors of the malarial parasite plastid, 96 hour incubation | P. falciparum luciferase reporter growth, 96 h | Potency, µM (top dose mostly 28.7 µM), hits mostly inhibitors | 6.9% of 320,000 active
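Delayed-death screen, second-generation endpoint: infected erythrocytes, 2% hematocrit, 0.05% parasitemia final; 96 hours at 37 C, 5% CO2; luciferase detection reagent; luminescence decrease equals reduced growth.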
HCV inhibitor: qHTS Assay for Inhibitors of Hepatitis C Virus (HCV); Potency, µM (highest dose often 41.8 µM), most hits filed as inhibitors; Huh7.5.1 HCVcc-Cre infection, luciferase reporter, 44 h; 3.4% of 340,000 active
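Infectious HCV cell culture screen: compound-treated cells (1,000/well, pre-plated 4 h) are infected with HCVcc-Cre at roughly 0.5 moi and grown 44 h. Infection is quantified by luciferase signal after 15 min substrate incubation at room temperature.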
Pf growth 48h: Primary qHTS for delayed death inhibitors of the malarial parasite plastid, 48 hour incubation. P. falciparum luciferase growth in erythrocytes, 48 h. Potency, µM (doses to about 28.7 µM), most hits filed as inhibitors. 5.9% of 310,000 active. AID 504832, 2011
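Luciferase-expressing parasites in RBCs, 2% Hct / 0.1% parasitemia final; RPMI 1640 + 0.5% Albumax; 37 C, 5% CO2, one generation; luminescence read-out, lower signal = inhibition.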
LASV entry inh: qHTS for Inhibitors of binding or entry into cells for Lassa Virus; Lassa virus pseudotype entry inhibition, cell reporter; Potency, µM (titrated, usually from 37.9 µM), actives largely listed as inhibitors; 1.2% of 300,000 active; calls by dose curve; tested in HEK293 cells; note: nearly all actives have a fitted effect of over 50% in size
HCMV antiviral: qHTS Assay for inhibitors of the human cytomegalovirus (HCMV) | 4.5% of 410,000 active | activity change, negative = inhibition, % at 57.5 µM | HFF cells, HCMV-luciferase reporter, 72 h; stronger effect = lower value; in the data active = activity change below about -60%; inconclusive = no clear call, values can overlap the other calls; inactive = above about -39%
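Human foreskin fibroblasts infected with luciferase-reporter HCMV at MOI 1 PFU/cell, compounds at two doses. Luciferase measured 72 h post infection; normalized to buffer-only basal and Salinomycin (10uM) controls.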
Marburg entry inh: qHTS for inhibitors of binding or entry into cells for Marburg Virus. Marburg virus pseudotyped entry inhibition, cell reporter. Potency, µM (highest dose often 37.8 µM), actives largely listed as inhibitors. 1.8% of 300,000 active; calls by dose curve; tested in HEK293 cells
Of the large screens only hits and unclear results are named; the others gave an inactive call. Shown are actives, neighbours in structure and some others; about 14% of the full set was active somewhere. Unless noted, calls come from the whole dose curve; as a rule, active = well fitted inhibition curve with a large enough effect; inconclusive = small, poorly fitted or top-dose-only effect, or another doubt; inactive = no such curve, though single readings can be large or run the other way.

Cc1nn(-c2nc3ccccc3[nH]2)c(=O)c2ccccc12	LASV entry inh inconclusive, HCMV antiviral -91, Marburg entry inh inconclusive
O=C(NCc1cccnc1)O[C@H]1CC[C@@]23CCCN2C(=O)CCC[C@H]3[C@H]1Cc1ccccc1	none (no result: Pf growth 96h, HCV inhibitor, Pf growth 48h, LASV entry inh, Marburg entry inh)
O=C(NCc1ccccc1)C1CCCN(S(=O)(=O)c2cccc3nsnc23)C1 (centres undefined)	Pf growth 96h inconclusive
COc1ccc(Cl)cc1NC(=O)CN1CCc2ccccc2C1	Pf growth 96h inconclusive, HCV inhibitor inconclusive, Pf growth 48h inconclusive, HCMV antiviral -75 (no result: LASV entry inh, Marburg entry inh)
Cc1cccc(NC(=O)c2ccc(N(Cc3ccccc3)S(C)(=O)=O)cc2)c1	LASV entry inh inconclusive, HCMV antiviral -66 (no result: Pf growth 96h, HCV inhibitor, Pf growth 48h, Marburg entry inh)
COc1ccc(OC)c(CN(CC(C)C)S(=O)(=O)c2ccccc2Br)c1	none (no result: Pf growth 96h, HCV inhibitor, Pf growth 48h, LASV entry inh, Marburg entry inh)
O=C(N[C@H]1CC[C@@]23CCCN2C(=O)CCC[C@H]3[C@H]1Cc1ccccc1)C1CCC1	none (no result: Pf growth 96h, HCV inhibitor, Pf growth 48h, LASV entry inh, Marburg entry inh)
O=C1N(Cc2cccc(Cl)c2)C[C@@H]2C[C@@H](c3cccn3-c3nccs3)N3CCC[C@@]123	Pf growth 96h inconclusive, HCV inhibitor inconclusive, Pf growth 48h inconclusive, LASV entry inh inconclusive, Marburg entry inh 11µM
Cc1c(C(=O)NCc2ccccc2)sc2nc3n(c(=O)c12)CCCCC3	HCMV antiviral inconclusive (no result: Pf growth 96h, HCV inhibitor, Pf growth 48h, Marburg entry inh)
CCOC(=O)C1=C(C)NC(=O)NC1c1cc(Br)c(O)c(OC)c1 (centres undefined)	none
CC1Cc2ccccc2N1C(=O)CSc1nc2c(c(=O)n(C)c(=O)n2C)n1Cc1ccc(F)cc1 (centres undefined)	HCV inhibitor inconclusive, HCMV antiviral -105.9 (no result: Pf growth 96h, Pf growth 48h)
CNCCc1c[nH]c2ccc(O)cc12	HCV inhibitor 3.2µM, Marburg entry inh inconclusive (no result: Pf growth 96h, Pf growth 48h)
CC1CCc2onc(C(=O)N3CCN(c4cccc(Cl)c4)CC3)c2C1 (centres undefined)	LASV entry inh inconclusive, HCMV antiviral -60.4 (no result: Pf growth 96h, HCV inhibitor, Pf growth 48h, Marburg entry inh)
Cc1cn2c(=O)cc(COc3cccc(NC(=O)c4ccccc4Cl)c3)nc2s1	none (no result: Pf growth 96h, HCV inhibitor, Pf growth 48h)
Cc1sc2ncn(CC(=O)Nc3ccc(C(C)C)cc3)c(=O)c2c1S(=O)(=O)N1CCN(c2ncccn2)CC1	none (no result: Pf growth 96h, HCV inhibitor, Pf growth 48h)
O=C1NC(=O)C(c2cn(-c3ccccc3)nc2-c2ccc(F)cc2)N1 (centres undefined)	Pf growth 96h inconclusive, Pf growth 48h 4.7µM
Cn1c(=O)c2c([nH]c(=O)n2C)n(Cc2ccccc2)c1=O	none (no result: Pf growth 96h, Pf growth 48h)
COc1cc2c(cc1OC)C(COc1ccccc1OC)N(C(=O)C(C)(C)C)CC2 (centres undefined)	HCV inhibitor inconclusive, Pf growth 48h 11.7µM, LASV entry inh inconclusive
COc1ccc(S(=O)(=O)N(C)CC(=O)NCCCN2CCOCC2)cc1C	none (no result: Pf growth 96h, Pf growth 48h)
Cc1cc(O)c2c(c1)C(=O)[C@@]13Oc4c5c(c(O)c6c(O)cc(C)cc46)C(=O)C[C@H](O)[C@H]5[C@@H]1[C@@H](O)CC(=O)C3=C2O	none (no result: Pf growth 96h, Pf growth 48h, LASV entry inh, HCMV antiviral, Marburg entry inh)
Cc1cccc(C(=O)NCc2nnc(SCC(=O)NC(C)c3ccccc3)n2C)c1 (centres undefined)	Pf growth 96h inconclusive, HCMV antiviral inconclusive
CS(=O)(=O)c1sc2nc(-c3cccs3)cc(-c3ccccc3)c2c1N	HCV inhibitor 8.91µM, Pf growth 48h inconclusive
Cc1ccc(C(=O)NCC(c2ccco2)N2CCc3ccccc32)cc1C (centres undefined)	Pf growth 96h inconclusive, HCV inhibitor inconclusive, Pf growth 48h 9.3µM, LASV entry inh inconclusive, Marburg entry inh inconclusive
Cc1cc(C)nc(-n2nc(C)cc2NC(=O)CN2CCCC(C)C2)n1 (centres undefined)	Pf growth 48h inconclusive
COC(=O)c1ccc(NC(=O)C(=O)NCCc2csc3nc(-c4ccccc4F)nn23)cc1	none (no result: Pf growth 96h, HCV inhibitor, Pf growth 48h, Marburg entry inh)
COCCCNC(=O)c1ccc(OC)c(OC2CCN(C(C)C)CC2)c1	Pf growth 96h inconclusive, HCV inhibitor 22.4µM (no result: LASV entry inh, Marburg entry inh)
C/C(=N/NC(=O)c1ccc(C)s1)c1cccc(NC(=O)c2ccoc2C)c1	HCV inhibitor 11.2µM (no result: LASV entry inh, Marburg entry inh)

Bioassay records from PubChem.
